The values below come from the supplement of paper PMC11417369.

± gives the standard deviation of the averaged measurements. Whole data set: some 25,000 sequences, median “ln(normalized median fluorescence intensity)” near 8.9, cut for the highest 2% near 10. Shown is part of a subset that was picked to be rich in the highest values.

This test deals with PfAP2-LT AP2 domain (GST-tagged). Kind of test: gcPBM binding intensity (ln(normalized median fluorescence intensity)); higher = stronger DNA binding. An outline of the steps: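 Each value is the highest Masliner-normalised natural-log median intensity across replicate spots of either orientation of a probe. The probes were primer-extended double-stranded 36-bp intergenic genomic sequences on an Agilent 4 × 180k array, alongside negative controls, exposed for 1 h to GST-tagged P. falciparum DNA-binding domains expressed in E. coli. Bound protein was picked up with Alexa488 anti-GST antibody and scanned at 488 nm.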
Turning to “TTATATATATATATATGTACACATATATAACATGAT [XGTACX_site6643]”, the “gcPBM binding intensity (ln)” value was determined as 9.19 ± 0.28. To “CAAAAGCGATACGGCACACATTTCCTGTTTAAATGA [CACACA_site5519]” belongs 8.99 ± 0.58; to “TATATCTATAATATTACACACATATATTTATATTTT [CACACA_site7595]”, 8.95 ± 0.33. The result for “GTTCATAAATTAAACACACACACACCGCTGGATACC [CACACA_site5779]” reads 9.77 ± 0.16; that for “TTCTTTTTTCAACACACACACACAAGAAAATATATA [CACACA_site9019]”, 9.51 ± 0.16; that for “TTATATTAAACAAACACACACATATAAATATAAATA [CACACA_site7174]”, 9.23 ± 0.3.

“ACGATGTTCATCACTACACACACAAAGAAATATATA [CACACA_site8859]”: the “gcPBM binding intensity (ln)” value was 9.26 ± 0.37. Consider “AGGATACACGGACACACACACATATAGATTTATATA [CACACA_site6552]”, for which the “gcPBM binding intensity (ln)” value was determined as 9.78 ± 0.51. “CATAAATACATACATACACACATATTTATATTTATA [CACACA_site7071]”: the “gcPBM binding intensity (ln)” value amounted to 9.16 ± 0.4. To “CAAATACAGAAACACACACACATATACATATATATA [CACACA_site3498]” belongs 9.77 ± 0.19; to “TATGAACACAGACACACACACAAAAAAAAAAAAAAA [CACACA_site7037]”, 9.18 ± 0.56; to “AGGGACATATATATCACACACAAAAATTAGTCCCTT [CACACA_site2778]”, 9.39 ± 0.44. For “CAAACACCCAAACACACACACACATACATACATACA [CACACA_site8044]”, the “gcPBM binding intensity (ln)” value is 9.98 ± 0.15. For “AAAAAAAAAAAACACACACACACACCGAAATATATA [CACACA_site4261]”, the “gcPBM binding intensity (ln)” value stood at 9.99 ± 0.33. To “TGGGAGCACAGACACACACACACACCCATATATATA [CACACA_site335]” belongs 9.98 ± 0.36; to “AACCACATACATATAACACACATATACAATATATAT [CACACA_site8607]”, 9.29 ± 0.39; to “AGGATACACAGACACACACACATATATATATATATA [CACACA_site907]”, 10.47 ± 0.064. In the case of “CATATACGCAAACACACACACATATATATATATATA [CACACA_site501]”, the “gcPBM binding intensity (ln)” value amounted to 10.3 ± 0.27. To “ATAAAATGAACAAACACACACACATATATTTATATA [CACACA_site7181]” belongs 9.84 ± 0.16; to “GTATATTTAAATAAAAGTACGTAAAGATATATTTAA [XGTACX_site8087]”, 8.86 ± 0.57; to “GGCATACACAGACACACACACACACCCACATATATA [CACACA_site591]”, 10.2 ± 0.28. Take “CAAAAAATTCAACACACACACACACCGATAAATAAA [CACACA_site8330]”: the “gcPBM binding intensity (ln)” value was 10.11 ± 0.071. To “ATATTATATATGTATAGTACATATTATAAGAAAAAT [XGTACX_site3457]” belongs 8.87 ± 0.65; to “TTGTATATATTAAATTGTACTTATTTTTTGTATATA [XGTACX_site3251]”, 8.64 ± 0.54. The result for “ATTTTCTATTTTATTTGTACGTAATTTAATTTTTTT [XGTACX_site3609]” reads 8.96 ± 0.53.

On to “TAATGGAGAAAAAAAAAACACACGGTACATTCAAAG [CACACA_site3117]”, for which the “gcPBM binding intensity (ln)” value was 9.01 ± 0.46. With “TAAATTAAAAGACACACACACAAAAAAAAAAAAAAA [CACACA_site7131]”, the “gcPBM binding intensity (ln)” value is 9.4 ± 0.44. Regarding “TCTATACCTATTCTTACACACATATGTATTTATATA [CACACA_site4475]”, the “gcPBM binding intensity (ln)” value turned out to be 9.28 ± 0.46.

Turning to “AAAAAAAAAAAAAACATACACACAAATATATACATA [CACACA_site4010]”, the “gcPBM binding intensity (ln)” value was determined as 9.05 ± 0.45. To “ATAATATATATATAAACACACAAAAAAAATTATATA [CACACA_site1534]” belongs 8.96 ± 0.42; to “TAACATATTAATAACATATTTATAATATATTAATAA [TGCATGCA_negctrl_site243]”, 8.34 ± 0.43. To “AGTATAAAATTTGGTTGTACATTTTTAAAAAAATTA [XGTACX_site7519]” belongs 8.29 ± 0.42; to “TTAACAAATAGACACACACACACACGCAAAAAAAAA [CACACA_site6387]”, 10.3 ± 0.33. To “AAAGAAGGGAAACACACACACACACCCACAAAAAAA [CACACA_site3766]” belongs 10.18 ± 0.099; to “TATATTAAGAAACACACACACATATATATATATATA [CACACA_site1609]”, 9.82 ± 0.23. With “GTACATACATAAAACACACACATATATATATATATA [CACACA_site1826]”, the “gcPBM binding intensity (ln)” value amounted to 10.17 ± 0.071.

With “AAAATGAACAAACACACACACATATATATATATATA [CACACA_site2403]”, the “gcPBM binding intensity (ln)” value came out at 10.27 ± 0.057.

Regarding “CGCACCCAAATATATACACACATATATATATATATA [CACACA_site1651]”, the “gcPBM binding intensity (ln)” value is 10.1 ± 0.16. The result for “CATAAAATATAAAACACACACACATATATATATATA [CACACA_site223]” reads 10.1 ± 0.28; that for “ATGGGACATATATATACACACATATATATATATATA [CACACA_site1202]”, 9.96 ± 0.24. Take “AAAAGTTATAGACACACACACATATAAATATAGATT [CACACA_site6617]”: the “gcPBM binding intensity (ln)” value was determined as 9.57 ± 0.3. The result for “CAAAAATAAACTATAGTACACACTTATTATTATGAA [CACACA_site2702]” reads 8.8 ± 0.49; that for “TAAACAGACATATAAACACACATACATACATACATA [CACACA_site7215]”, 9.41 ± 0.32; that for “ATAAAGATAATATATGCACACATATAAATATATAAA [CACACA_site9153]”, 9.09 ± 0.43. To “ATTATATATATATATACACACACATATATATATATA [CACACA_site8373]” belongs 9.47 ± 0.25; to “TAGGAAAAGAAAAGCACACACATAAATAGATATATA [CACACA_site6382]”, 9.43 ± 0.54; to “AACATAATAAAAAAACGTACATAATTTTATATACAT [XGTACX_site6602]”, 8.87 ± 0.41.

Turning to “AGTAAAAGAAAGCACACACACATGTATTTATGTATG [CACACA_site5998]”, the “gcPBM binding intensity (ln)” value was found to be 9.71 ± 0.42. To “TTAATAACAAAATAAACACACATATATAAATACCCA [CACACA_site4960]” belongs 9.11 ± 0.4; to “TTTGAACATTTTGCAAGTACAAAAAAATAATATATC [XGTACX_site8079]”, 8.65 ± 0.42.

Turning to “ATTATATTAATATATATATATATATATATAATAATA [CACACA_negctrl_site437]”, the “gcPBM binding intensity (ln)” value was 8.69 ± 0.3. To “AAGATATGTACTAATACACACACATATATATATATA [CACACA_site8249]” belongs 9.86 ± 0.14; to “ACACATATATATATATATATATATATATATATATAT [CACACA_negctrl_site1766]”, 9.935 ± 0.035.

Turning to “AATACACGCAAACACACACACACACCCACATATATA [CACACA_site638]”, the “gcPBM binding intensity (ln)” value stood at 10.3 ± 0.14. To “AAAATACCCGGACACACACACATATATATATATATT [CACACA_site6137]” belongs 9.88 ± 0.49; to “CATACACAGAAACACACACACATATATATATATATA [CACACA_site4519]”, 10.2 ± 0.3. The result for “ATAAATACTAGGCACACACACATATATATATATATA [CACACA_site2080]” reads 10.4 ± 0.014; that for “GAAAAGCATAGATGCACACATATATATATATATATA [CACACA_site2169]”, 10.18 ± 0.014.
